TLR9-MyD88 inh – TLR9-MyD88 interaction inhibition. Q9NR96+Q99836. CHO BLA complementation TLR9-MyD88, CCF4 FRET ratio. inhibition, % at 4.98 µM. 0.21% of 340,000 active. AID 504734;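 active = inhibition above the mean over all tested compounds plus 3 SD, cut at about 21% in these data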
Neddylation inh – blocks human cullin neddylation | TR-FRET cullin neddylation, biochemical | P61081+Q13564 | 0.58% of 360,000 active | inhibition, % at 25 µM | AID 651699; in the data active = inhibition above about 36%
NPR1 activator – GC-A (human) enzyme activation | P16066 | HEK293 GC-A cells, cGMP TR-FRET, EC30 ANP; 0% at EC30 ANP, 100% saturating ANP | activation, % at 10 µM | 0.14% of 370,000 active; in the data active = activation above about 40%
NOD2-RIPK2 inh – NOD2-RIPK2 protein interaction inhibition; 0.38% of 360,000 active; inhibition, % at 4.98 µM; CHO BLA complementation NOD2-RIPK2, CCF4 ratio; in the data active = inhibition above about 21%
GC-B act – GC-B (human) receptor activation. P20594. HEK293-GC-B cells, CNP EC30, cGMP TR-FRET; 0% at EC30 CNP, 100% saturating CNP. activation, % at 10 µM. 0.11% of 370,000 active. AID 1920062;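 active = activation at 10 µM reaching about 35% in either raw or pattern-adjusted values, limit read from the data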
TLR4-MyD88 BLA – TLR4-MyD88 interaction inhibition in cells. O00206+Q99836. HeLa CL3-4 TLR4/MyD88 BLA complementation, FRET ratio. inhibition, % at 8.4 µM. 0.18% of 200,000 active. AID 861; in the data active = inhibition above about 25%
Numbers stand for hits; – = inactive; · = no result given. Rows were chosen to be rich in hits. Some 1.2% of all compounds tested hit in one or more screens of this group.

SMILES | TLR9-MyD88 inh | Neddylation inh | NPR1 activator | NOD2-RIPK2 inh | GC-B act | TLR4-MyD88 BLA
C=CCNC(=S)N/N=C/c1cn(-c2ccccc2)nc1-c1ccc(OC)cc1 | – | – | – | – | 42.1 | –
COc1ccc(S(=O)(=O)N2CCCCCC2)cc1NC(=O)CN(C)Cc1ccc2c(c1)OCO2 | – | – | 41.2 | – | 61.0 | ·
CC(C)OCCCn1c(NN)nc2ccccc2c1=O | – | – | – | – | – | –
C=CCN1C[C@H](COC(=O)CSc2ccccc2)Oc2cccc(F)c2S1(=O)=O | · | · | – | · | – | ·
CCOC(=O)c1cnc(-n2cc(C)cn2)nc1NCc1ccc2c(c1)OCO2 | – | – | – | – | 44.5 | –
Cc1ccc2nc(NC(=O)C3CCCN(S(=O)(=O)c4cccnc4)C3)sc2c1 (configuration not stated) | – | – | 48.4 | – | – | –
C[C@H](CO)N1C[C@H](C)[C@@H](CN(C)S(=O)(=O)c2cccs2)Oc2ccc(NC(=O)c3ccncc3)cc2C1=O | – | – | – | – | – | ·
COC(=O)c1nn(-c2ccccc2)c(Sc2ccc(C)cc2)c1/C=N/O | – | – | 56.3 | – | – | –
Cc1ccc(Cn2cc(C(=O)c3ccc(F)cc3)c(=O)c3cc4c(cc32)OCCO4)cc1 | – | – | – | – | 37.5 | –
C=CCN1C(=O)[C@@H](CC(=O)NCc2ccc(OC)c(OC)c2)[C@]2(C(=O)OCC)CCCCC/C=C/12 | · | · | – | · | – | ·
O=C(N[C@H](Cc1ccccc1)C(=O)NCCN1CCOCC1)[C@H]1O[C@@H](n2ccc(=O)[nH]c2=O)[C@H](O)[C@@H]1O | · | · | – | · | – | ·
Nc1cccc2c(O)cccc12 | – | 44.5 | – | – | – | ·
C[N+]1=C(N)NC2=C3CCCCC3n3c(=O)n(-c4ccccc4)c(=O)n3C2C1 (configuration not stated) | · | · | – | · | – | ·
O=C(Cn1nnc(-c2ccccc2)n1)OC1CCOC1=O (configuration not stated) | – | – | 54 | – | – | –
O=c1[nH]c(=O)c2nc(-c3ccc(Cl)cc3)cnc2[nH]1 | – | – | – | – | – | –
O=C1CCS/C(=N\N=C\c2ccc(Cl)cc2Cl)N1 | – | – | 56 | – | – | ·
COc1cc2[nH]c(=S)nc(NC3CCCC3)c2cc1OC | · | · | · | · | · | –
Nc1nc(-c2ccc(S(=O)(=O)N3CCCCC3)cc2)cs1 | – | 44.5 | – | – | – | ·
CCN1CCN(Cc2ccc(NC(=O)c3ccc(C)c(NC(=O)c4cncc(-c5cccs5)c4)c3)cc2C(F)(F)F)CC1 | – | – | · | 29.3 | · | ·
Cc1cc(NS(=O)(=O)c2ccc(NC(=O)CSc3nnc(-c4ccccn4)n3Cc3ccco3)cc2)nc(C)n1 | · | · | – | · | – | ·
COc1ccc(-c2[nH]ncc2N=Nc2cc(C)cc(C)c2)cc1 | – | – | – | – | 55 | –
C=CCN1C(C(=O)OC)CN(Cc2cn(Cc3ccc(OC)cc3)nn2)CCS1(=O)=O (configuration not stated) | · | · | – | · | – | ·
Brc1ccc(C2=CC(c3ccco3)n3nnnc3N2)cc1 (configuration not stated) | – | – | – | – | – | ·
CC(=O)N1Cc2ccccc2CC1C(=O)N1CCN(c2ccccc2)CC1 (configuration not stated) | – | – | – | – | 78.0 | –
COC(=O)c1cc(C)oc1C | · | · | – | · | – | ·
SMILES | TLR9-MyD88 inh | Neddylation inh | NPR1 activator | NOD2-RIPK2 inh | GC-B act | TLR4-MyD88 BLA
COCCCNC(=S)N/N=C/c1cccc(OC)c1O | · | 37.9 | – | – | – | ·
O=C(NC1CCCCN(Cc2cccc(Cl)c2)C1=O)C1CCCCC1 (configuration not stated) | · | · | – | · | – | ·
Cc1nc2c(c3c1[nH]c1ccccc13)C(=O)CC(C)(C)C2 | – | 46 | – | – | – | –
COc1ccccc1-c1cc(-c2ccc(O)cc2)nc(N)c1C#N | – | · | 41.2 | – | – | ·
O=C(O)c1ccccc1C(=O)c1cccc2c(Br)cccc12 | – | – | 57.6 | – | – | ·
COc1cc(O)c(C(CC(=O)N2CCCC(C)C2)c2ccccc2)c(OC)c1 (configuration not stated) | · | · | – | · | – | ·
CCCCN(C(=O)c1cccs1)C1CCS(=O)(=O)C1 (configuration not stated) | – | – | – | – | – | ·

High-throughput results (PubChem)
